# Active and inactive are the calls of the source.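 The calls were made as follows, unless noted: active = z-score of at least 1.8 in each of two replicates, scored against plate mean and spread of sample wells; inactive = the rest.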
# How the values were obtained:
# [1] = survival rescue of mitochondrial mutant cells in low glucose, primary screen, MELAS cybrids, Rieske KO mouse fibroblasts, CellTiter-Glo (AID 1508586;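 active = mean z-score across replicates of 1.96 or higher in either the MELAS or the Rieske mutant cell line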;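 also: test concentration not given here; z relative to plate mean and SD of compound and empty wells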)
# [2] = viability rescue of complex I mutant cybrids, primary screen, cell-based, galactose medium, ATP luminescence (AID 1645843); details: complex I mutant cybrid cells, 72 h, stronger effect = higher value;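 also: positive z means more ATP and so rescue of galactose-driven cybrid death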
# [3] = MELAS cybrid survival, CellTiter-Glo 48 h, stronger effect = higher value
# [4] = Rieske KO mouse fibroblast survival, CellTiter-Glo 72 h
SMILES,"z-score [1, 3]","z-score [1, 4]",z-score [2]
O=C(c1nn(Cc2ccccn2)c2c1CN(C/C=C/c1ccco1)CC2)N1CCc2ccccc2C1,-0.442 (inactive),-0.213,-0.345 (inactive)
CN(C)CCCNC(=O)[C@@H]1C[C@H](CN2CCOCC2)CN(Cc2ccc3ccccc3c2)C1,-0.234 (inactive),-0.142,0.05 (inactive)
Cc1onc(-c2ccccc2)c1C(=O)N1CC(=O)N(Cc2ccccc2)CC(OCC2CC2)C1 (configuration not stated),0.442 (inactive),-0.273,-1.6 (inactive)
O=C(N[C@H]1C[C@H]2C(=O)N3CCC[C@H]3C(=O)N2C1)c1cccnc1Oc1ccc(Cl)cc1,-0.353 (inactive),-0.898,-0.34 (inactive)
COC(=O)CCN1CC(OCc2cccc(OC)c2)CN(C(=O)CCc2cccs2)CC1=O (configuration not stated),-0.467 (inactive),-0.256,0.52 (inactive)
COc1cccc(C(=O)N2CCN3C(=O)[C@@H]4C[C@@H](O)CN4C(=O)[C@H]3C2)c1,-0.0988 (inactive),0.379,0.555 (inactive)
CC1=C(C(=O)N2CCc3c(c(C(=O)NCc4nccs4)nn3Cc3ccccc3)C2)OCCO1,-0.132 (inactive),0.241,0.605 (inactive)
CC(C)CCNc1cc(C(=O)NCCn2ccnc2)cc(S(=O)(=O)Nc2ccccc2)c1,-0.318 (inactive),-0.223,-0.47 (inactive)
Cc1csc(-c2cc(C(=O)NCCC3CCCN3C)cc(S(=O)(=O)N3CCOCC3)c2)c1 (configuration not stated),4.59 (active),-0.54,-1.3 (inactive)
O=C(NCCn1ccnc1)c1cc(NCC2CC=CCC2)cc(S(=O)(=O)N2CCCC2)c1 (configuration not stated),-0.174 (inactive),-0.234,-0.94 (inactive)
C=CCn1nc(C(=O)N2CCOCC2)c2c1CCC(NCc1ccc(Cl)s1)C2 (configuration not stated),-0.625 (inactive),-0.989,0.86 (inactive)
CC(C)Cn1nc(C(=O)N2CCCC2)c2c1CCC(NCCc1cccs1)C2 (configuration not stated),-0.0921 (inactive),-0.284,0.555 (inactive)
NCCCC[C@@H]1NC(=O)[C@@H]2C[C@H](NC(=O)c3sccc3Cl)CN2C1=O,-0.4 (inactive),-0.67,-0.915 (inactive)
O=C(NCc1cccc(F)c1)N[C@H]1C[C@H]2C(=O)N[C@@H](COCc3ccccc3)C(=O)N2C1,0.777 (inactive),-0.345,-0.285 (inactive)
CC(C)CNC(=O)[C@H]1CNC[C@@H](CN2CCOCC2)C1,0.0168 (inactive),0.121,-0.045 (inactive)
CCn1cc(CN2CCN3C(=O)[C@@H]4C[C@@H](O)CN4C(=O)[C@H]3C2)c(C)n1,-0.258 (inactive),-0.193,-0.705 (inactive)
NCCCC[C@@H]1NC(=O)[C@@H]2C[C@H](NCc3nc(-c4ccccc4)cs3)CN2C1=O,-0.0314 (inactive),0.0831,-0.77 (inactive)

SMILES,"z-score [1, 3]","z-score [1, 4]",z-score [2]
CCN1C(=O)N(Cc2cccc(OC)c2)C(=O)C12CCN(CC1CC=CCC1)CC2 (configuration not stated),-0.681 (inactive),-0.854,-0.435 (inactive)
COC(=O)c1c(NC(=O)c2cccnc2)c2cc(NCc3ccc4c(c3)CCO4)cnc2n1CC(C)C,-0.55,3.72,-1.61 (inactive)
C=CCn1nc(C(=O)N2CCSCC2)c2c1CCC(NCCCSC)C2 (configuration not stated),-0.0452 (inactive),-0.019,0.93 (inactive)
COCCCNC(=O)c1nn(C)c2c1CN(C(=O)Cc1c(C)[nH]c3c(F)cccc13)CC2,-0.326 (inactive),-0.829,0.99 (inactive)
CCOC(=O)c1csc(CCNC2CCc3c(c(C(=O)N4CCc5ccccc5C4)nn3C)C2)n1 (configuration not stated),-0.249 (inactive),0.117,-1.24 (inactive)
O=C(NCCn1cncn1)c1cc(-c2ccccc2)cc(S(=O)(=O)N2CCSCC2)c1,-0.182 (inactive),0.272,1.56 (inactive)
COc1cccc(-c2cc3c(n(Cc4ccccn4)c2=O)CCN(C(=O)c2csc(C)n2)C3)c1,-0.876,3.95,-0.495 (inactive)
CCOC(=O)c1nn(CCC(F)(F)F)c2c1CN(C(=O)c1ccco1)CC2,-0.696 (inactive),-0.531,-0.32 (inactive)
COc1cc(/C=C/CN2CC(=O)N(C(C)C)CC(OCc3noc(C)n3)C2)ccc1O (configuration not stated),-0.167 (inactive),-0.562,-1.32 (inactive)
CC(C)=CCNc1cc(C(=O)NCc2cn3ccccc3n2)cc(S(=O)(=O)NC(C)C)c1,-0.403 (inactive),-0.764,-0.5 (inactive)
Cc1ncsc1CCn1nc(C(=O)NC2CC2)c2c1CCN(C(=O)C1Cc3ccccc3O1)C2 (configuration not stated),-0.25,4.81,-0.18 (inactive)
CN1CC(=O)N2CCN(C(=O)NCc3ccccc3)C[C@@H]2C1=O,-0.0344 (inactive),-0.297,-0.795 (inactive)
CN(C)c1ccc(/C=C/CN2CC(=O)N(CCCN3CCCC3=O)CC(O)C2)cc1 (configuration not stated),-0.11 (inactive),-0.286,0.35 (inactive)
COC(=O)CCN1CC(OCc2ccncc2)CN(C(=O)Cc2c(F)cccc2Cl)CC1=O (configuration not stated),-0.399 (inactive),0.103,1.43 (inactive)
CN(C)CCCNC(=O)[C@@H]1C[C@H](CN2CCOCC2)CN(CCc2ccccc2)C1,-0.339 (inactive),-0.139,-0.365 (inactive)
Cc1ccc2c(-c3cc4c(n(CC5CC5)c3=O)CCN(C(=O)c3ccc5c(c3)OCO5)C4)cccc2n1,2.47 (active),3.71,-0.54 (inactive)
CC(C)CCN1C(=O)N(CC(N)=O)C(=O)C12CCN(Cc1nc3ccccc3s1)CC2,-0.288 (inactive),-0.574,0.225 (inactive)
